Laboratory results taken from doi:10.1101/2024.03.05.583629.

Target: pT7_6His-AlfaTag-HOXD13 (human, UniProt P35453 263-343)
Assay: PADIT-seq
Settings: dsDNA, one strand shown

Chain of pT7_6His-AlfaTag-HOXD13 (P35453 263-343): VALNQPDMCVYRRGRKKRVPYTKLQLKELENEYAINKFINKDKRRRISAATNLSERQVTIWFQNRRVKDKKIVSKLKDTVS

**Q.** “CTCGAGGATATCAAGATCTGGCCTCGGCCTTTTAGGGGGAACCTCTAGCTAGCCGACTCACTATAGGGATAATCGCCCTGAGCAAAGACC” was tested. Which binding signal did it give?
**A.** 1.1 ± 0.083 log2FC

**Q.** How did the binding signal turn out when “CTCGAGGATATCAAGATCTGGCCTCGGCATTTTACATGGAACCTCTAGCTAGCCGACTCACTATAGGGATAATCGCCCTGAGCAAAGACC” was run?
**A.** 2.14 ± 0.0807 log2FC

**Q.** With “CTCGAGGATATCAAGATCTGGCCTCGGCACGATAAAAGGAACCTCTAGCTAGCCGACTCACTATAGGGATAATCGCCCTGAGCAAAGACC” as the sequence, how does the binding signal read?
**A.** 1.32 ± 0.0937 log2FC

**Q.** How did the binding signal turn out when “CTCGAGGATATCAAGATCTGGCCTCGGCCTTTTATTAGGAACCTCTAGCTAGCCGACTCACTATAGGGATAATCGCCCTGAGCAAAGACC” was run?
**A.** 3.32 ± 0.0849 log2FC

**Q.** How did the binding signal turn out when “CTCGAGGATATCAAGATCTGGCCTCGGCTTTTTATTGGGAACCTCTAGCTAGCCGACTCACTATAGGGATAATCGCCCTGAGCAAAGACC” was run?
**A.** 3.26 ± 0.0862 log2FC

**Q.** “CTCGAGGATATCAAGATCTGGCCTCGGCGCGTGGAGCGGAACCTCTAGCTAGCCGACTCACTATAGGGATAATCGCCCTGAGCAAAGACC” was tested. Which binding signal did it give?
**A.** -0.893 ± 0.118 log2FC

**Q.** For “CTCGAGGATATCAAGATCTGGCCTCGGCATTTTAGTAGGAACCTCTAGCTAGCCGACTCACTATAGGGATAATCGCCCTGAGCAAAGACC”, which binding signal is on record?
**A.** 1.68 ± 0.0834 log2FC

**Q.** For “CTCGAGGATATCAAGATCTGGCCTCGGCCTTATAAAAGGAACCTCTAGCTAGCCGACTCACTATAGGGATAATCGCCCTGAGCAAAGACC”, which binding signal is on record?
**A.** 2.88 ± 0.0949 log2FC

**Q.** With “CTCGAGGATATCAAGATCTGGCCTCGGCTTTTTATGTGGAACCTCTAGCTAGCCGACTCACTATAGGGATAATCGCCCTGAGCAAAGACC” as the sequence, how does the binding signal read?
**A.** 2.89 ± 0.0872 log2FC

**Q.** Which binding signal does the source give for “CTCGAGGATATCAAGATCTGGCCTCGGCGCCGTAAAAGGAACCTCTAGCTAGCCGACTCACTATAGGGATAATCGCCCTGAGCAAAGACC” here?
**A.** 1.76 ± 0.0756 log2FC

**Q.** How did the binding signal turn out when “CTCGAGGATATCAAGATCTGGCCTCGGCCTTTTACTAGGAACCTCTAGCTAGCCGACTCACTATAGGGATAATCGCCCTGAGCAAAGACC” was run?
**A.** 3.01 ± 0.0725 log2FC

**Q.** “CTCGAGGATATCAAGATCTGGCCTCGGCCGCATACGCGGAACCTCTAGCTAGCCGACTCACTATAGGGATAATCGCCCTGAGCAAAGACC” was tested. Which binding signal did it give?
**A.** -1.09 ± 0.122 log2FC

**Q.** For “CTCGAGGATATCAAGATCTGGCCTCGGCCGCCCATTAGGAACCTCTAGCTAGCCGACTCACTATAGGGATAATCGCCCTGAGCAAAGACC”, which binding signal is on record?
**A.** -0.218 ± 0.102 log2FC

**Q.** For “CTCGAGGATATCAAGATCTGGCCTCGGCAGAGTAAAAGGAACCTCTAGCTAGCCGACTCACTATAGGGATAATCGCCCTGAGCAAAGACC”, which binding signal is on record?
**A.** 0.253 ± 0.1 log2FC

**Q.** How did the binding signal turn out when “CTCGAGGATATCAAGATCTGGCCTCGGCCGGCTAAAAGGAACCTCTAGCTAGCCGACTCACTATAGGGATAATCGCCCTGAGCAAAGACC” was run?
**A.** -0.621 ± 0.107 log2FC

**Q.** How did the binding signal turn out when “CTCGAGGATATCAAGATCTGGCCTCGGCCTTTTACCAGGAACCTCTAGCTAGCCGACTCACTATAGGGATAATCGCCCTGAGCAAAGACC” was run?
**A.** 0.296 ± 0.0912 log2FC

**Q.** With “CTCGAGGATATCAAGATCTGGCCTCGGCTTTTTATTAGGAACCTCTAGCTAGCCGACTCACTATAGGGATAATCGCCCTGAGCAAAGACC” as the sequence, how does the binding signal read?
**A.** 3.3 ± 0.0796 log2FC

**Q.** With “CTCGAGGATATCAAGATCTGGCCTCGGCGTTTTAAGCGGAACCTCTAGCTAGCCGACTCACTATAGGGATAATCGCCCTGAGCAAAGACC” as the sequence, how does the binding signal read?
**A.** 0.144 ± 0.109 log2FC

**Q.** Which binding signal does the source give for “CTCGAGGATATCAAGATCTGGCCTCGGCTCTGTAAAAGGAACCTCTAGCTAGCCGACTCACTATAGGGATAATCGCCCTGAGCAAAGACC” here?
**A.** 1.83 ± 0.0871 log2FC

**Q.** With “CTCGAGGATATCAAGATCTGGCCTCGGCTGACCACGCGGAACCTCTAGCTAGCCGACTCACTATAGGGATAATCGCCCTGAGCAAAGACC” as the sequence, how does the binding signal read?
**A.** -1.02 ± 0.112 log2FC

**Q.** For “CTCGAGGATATCAAGATCTGGCCTCGGCTATATAAAAGGAACCTCTAGCTAGCCGACTCACTATAGGGATAATCGCCCTGAGCAAAGACC”, which binding signal is on record?
**A.** 2.63 ± 0.0902 log2FC

**Q.** With “CTCGAGGATATCAAGATCTGGCCTCGGCTCCCTAAAAGGAACCTCTAGCTAGCCGACTCACTATAGGGATAATCGCCCTGAGCAAAGACC” as the sequence, how does the binding signal read?
**A.** -0.0391 ± 0.141 log2FC

**Q.** With “CTCGAGGATATCAAGATCTGGCCTCGGCCTTTTATTGGGAACCTCTAGCTAGCCGACTCACTATAGGGATAATCGCCCTGAGCAAAGACC” as the sequence, how does the binding signal read?
**A.** 3.44 ± 0.0778 log2FC

**Q.** How did the binding signal turn out when “CTCGAGGATATCAAGATCTGGCCTCGGCTTTTTACTTGGAACCTCTAGCTAGCCGACTCACTATAGGGATAATCGCCCTGAGCAAAGACC” was run?
**A.** 1.32 ± 0.0895 log2FC

**Q.** How did the binding signal turn out when “CTCGAGGATATCAAGATCTGGCCTCGGCCGCATCCGCGGAACCTCTAGCTAGCCGACTCACTATAGGGATAATCGCCCTGAGCAAAGACC” was run?
**A.** -0.957 ± 0.122 log2FC

**Q.** With “CTCGAGGATATCAAGATCTGGCCTCGGCGTTTTAAGAGGAACCTCTAGCTAGCCGACTCACTATAGGGATAATCGCCCTGAGCAAAGACC” as the sequence, how does the binding signal read?
**A.** 2.61 ± 0.088 log2FC

**Q.** With “CTCGAGGATATCAAGATCTGGCCTCGGCGATGTAAAAGGAACCTCTAGCTAGCCGACTCACTATAGGGATAATCGCCCTGAGCAAAGACC” as the sequence, how does the binding signal read?
**A.** 0.79 ± 0.0749 log2FC

**Q.** For “CTCGAGGATATCAAGATCTGGCCTCGGCATTTTAGTTGGAACCTCTAGCTAGCCGACTCACTATAGGGATAATCGCCCTGAGCAAAGACC”, which binding signal is on record?
**A.** 0.276 ± 0.112 log2FC

**Q.** With “CTCGAGGATATCAAGATCTGGCCTCGGCGGGCCACGCGGAACCTCTAGCTAGCCGACTCACTATAGGGATAATCGCCCTGAGCAAAGACC” as the sequence, how does the binding signal read?
**A.** -1.1 ± 0.106 log2FC

**Q.** How did the binding signal turn out when “CTCGAGGATATCAAGATCTGGCCTCGGCTCCGTAAAAGGAACCTCTAGCTAGCCGACTCACTATAGGGATAATCGCCCTGAGCAAAGACC” was run?
**A.** 1.22 ± 0.0847 log2FC

**Q.** With “CTCGAGGATATCAAGATCTGGCCTCGGCGTTTTAGAGGGAACCTCTAGCTAGCCGACTCACTATAGGGATAATCGCCCTGAGCAAAGACC” as the sequence, how does the binding signal read?
**A.** 1.24 ± 0.114 log2FC

**Q.** For “CTCGAGGATATCAAGATCTGGCCTCGGCCTTTTACCTGGAACCTCTAGCTAGCCGACTCACTATAGGGATAATCGCCCTGAGCAAAGACC”, which binding signal is on record?
**A.** -0.0573 ± 0.0997 log2FC

**Q.** With “CTCGAGGATATCAAGATCTGGCCTCGGCCCCGTAAAAGGAACCTCTAGCTAGCCGACTCACTATAGGGATAATCGCCCTGAGCAAAGACC” as the sequence, how does the binding signal read?
**A.** 2.52 ± 0.0899 log2FC

**Q.** Which binding signal does the source give for “CTCGAGGATATCAAGATCTGGCCTCGGCTGTGTAAAAGGAACCTCTAGCTAGCCGACTCACTATAGGGATAATCGCCCTGAGCAAAGACC” here?
**A.** 1.46 ± 0.0852 log2FC

**Q.** For “CTCGAGGATATCAAGATCTGGCCTCGGCCGCCCAGCCGGAACCTCTAGCTAGCCGACTCACTATAGGGATAATCGCCCTGAGCAAAGACC”, which binding signal is on record?
**A.** -0.832 ± 0.147 log2FC

**Q.** “CTCGAGGATATCAAGATCTGGCCTCGGCGTTTTATATGGAACCTCTAGCTAGCCGACTCACTATAGGGATAATCGCCCTGAGCAAAGACC” was tested. Which binding signal did it give?
**A.** 3.04 ± 0.0717 log2FC

**Q.** For “CTCGAGGATATCAAGATCTGGCCTCGGCGTTGTAAAAGGAACCTCTAGCTAGCCGACTCACTATAGGGATAATCGCCCTGAGCAAAGACC”, which binding signal is on record?
**A.** 2.39 ± 0.0772 log2FC

**Q.** With “CTCGAGGATATCAAGATCTGGCCTCGGCTATGTAAAAGGAACCTCTAGCTAGCCGACTCACTATAGGGATAATCGCCCTGAGCAAAGACC” as the sequence, how does the binding signal read?
**A.** 1.05 ± 0.102 log2FC
